SMILES strings stand for the structures. Inconclusive results are not listed. A number with no mark means an inactive call. Calls come from the whole dose curve.
% is set by controls: 0 for no effect and ±100 for the full control effect.

The nature of this assay: qHTS assay to identify small molecule agonists of the endoplasmic reticulum stress response signaling pathway - cell viability counter screen (AID 1159517). Note: nearly all actives have a fitted effect of over 50% in size. The note with it: ESRE-bla HeLa viability, CellTiter-Glo luminescence, 5 h; series mostly up to 61 µM; activity change, negative = cytotoxicity: at the top concentration. An excerpt:
U.S. Tox21 Program National Center for Advancing Translational Sciences [NCATS] NIH Chemical Genomics Center [NCGC] U.S. Environmental Protection Agency [EPA] National Institutes of Environmental Health Sciences [NIEHS] National Toxicology Program [NTP] U.S. Food and Drug Administration [FDA] Tox21 Assay Overview: Endoplasmic Reticulum (ER) plays an important role in cellular signaling, protein folding/maturation, stress response, lipid biosynthesis, calcium storage and release etc. Under stress conditions, proteins in ER misfold or unfold, and leading to the expression of ER stress responsive genes. ER stress has been associated with a variety of pathophysiological conditions such as cancer, inflammation, neurodegenerative diseases, diabetes, ischemic heart disease etc. To identify the compounds that induce ER stress response, an ER stress reporter cell line, CellSensor ESRE-bla HeLa (Life Technologies, Carlsbad, CA) containing a beta-lactamase reporter gene under control of the Endoplasmic reticulum Stress Response Element (ESRE) was used to screen Tox21 10K compound library. The cytotoxicity of the Tox21 compound library against the ESRE-bla HeLa cell line was tested in parallel by measuring cell viability using the CellTiter-Glo assay in the same wells.
Tox21 Assay Protocol Summary: ESRE-bla HeLa cells were dispensed at 1,500 cells/6 uL of assay medium per well into black wall/clear-bottom 1536-well plates using a Multidrop Combi (ThermoFisher Scientific, Waltham, MA) dispenser. After the assay plates were incubated at 37 C and 5% CO2 for an overnight, 23 nL of compounds dissolved in DMSO, positive controls or DMSO only was transferred to the assay plate by a Pintool station (Kalypsys, San Diego, CA). The assay plates were incubated at 37 C and 5% CO2 for 5 hr. One uL of LiveBLAzer B/G FRET substrate (Life Technologies) was added using a FRD (Flying Reagent Dispenser, Aurora Discovery, San Diego, CA) and the plates were incubated at room temperature for 2 hr. Fluorescence intensity (405 nm excitation, 460 nm and 530 nm emissions) was measured using an Envision plate reader (PerkinElmer, Shelton, CT). For cytotoxicity, 4 ul/well of CellTiter-Glo reagent was added into the assay plates using an FRD. After 30 min incubation at room temperature, the luminescence intensity was measured using a ViewLux plate reader (PerkinElmer).
In general terms: Quantitative high-throughput screening tests each substance at several concentrations.
As for `Cc1ccc(C)c(N)c1`, the “activity change, negative = cytotoxicity” value is 4.43%.
Consider `O=C(Cl)c1cccc([N+](=O)[O-])c1`, for which the “activity change, negative = cytotoxicity” value is 6.56%.
The result for `CC1(C)S[C@@H]2[C@H](NC(=O)C(C(=O)O)c3ccccc3)C(=O)N2[C@H]1C(=O)O` (stereo not given in full) reads -0.881%; that for `Cc1ccccc1C(=O)Nc1ccc(C(=O)N2CCCC(O)c3cc(Cl)ccc32)c(C)c1` (stereo not given), 13.6%; that for `CCOc1ccc2nc(N)sc2c1`, -0.692%.
For `Cc1c[nH]c(=S)[nH]c1=O`, the “activity change, negative = cytotoxicity” value was -38.5%.
The result for `CC(C)NC[C@@H](O)COc1cccc2ccccc12` reads -24.2%; that for `CCCCNCCCC`, -26.6%.
Take `COC(=O)c1ccc2cc(C(=O)OC)ccc2c1`: the “activity change, negative = cytotoxicity” value was 1.84% [at 28.5 µM].
The result for `CCN[C@H]1CN(CCCOC)S(=O)(=O)c2sc(S(N)(=O)=O)cc21` reads -5.07%.
The result for `COc1ccccc1N1CCN(CCCNc2cc(=O)n(C)c(=O)n2C)CC1` reads 2.58%; that for `CN(C)C(=O)NC1(c2ccccc2)CCN(CCC[C@]2(c3ccc(Cl)c(Cl)c3)CCCN(C(=O)c3ccccc3)C2)CC1`, 19.2% [at 28.5 µM]; that for `CN1CCN(c2c(F)cc3c(=O)c(C(=O)O)cn4c3c2SCC4)CC1`, -1.45%.
In the case of `Cc1ncc(CO)c(CN)c1O`, the “activity change, negative = cytotoxicity” value was 1.24%.
With `O=C1Nc2ccc([N+](=O)[O-])cc2C1=O`, the “activity change, negative = cytotoxicity” value was 0.378%.
Take `C=CCCCCCCCCO`: the “activity change, negative = cytotoxicity” value is -14.2%.
The result for `Cc1onc(-c2ccccc2)c1C(=O)Cl` reads 2.36%.
The result for `OCCN(CCO)CCN(CCO)CCO` reads -0.0248%.
The result for `CCOc1ccc(NS(=O)(=O)c2ccc(N)cc2)nn1` reads 3.34%.
Turning to `O=c1oc2c(O)c(O)cc3c(=O)oc4c(O)c(O)cc1c4c23`, the “activity change, negative = cytotoxicity” value was -1.81% [at 28.5 µM].
For the compound `CCCCCCCCCC#N`, the “activity change, negative = cytotoxicity” value was -0.155%.
For the compound `CCOc1ccccc1N`, the “activity change, negative = cytotoxicity” value was -3.72%.
In the case of `Cc1cc(NS(=O)(=O)c2ccc(N)cc2)nc(C)n1`, the “activity change, negative = cytotoxicity” value was -1.04%.
As to `CCCCCCCCCCCCOCCOS(=O)(=O)O`, the “activity change, negative = cytotoxicity” value is -16.9%.
The result for `COc1nc(C)nc(NC(=O)NS(=O)(=O)c2ccccc2OCCCl)n1` reads 3.76%; that for `NC(Cc1ccc(F)cc1)C(=O)O` (stereo not given), 0.188% [at 6.95 µM]; that for `C[C@@H]1CN(c2c(F)c(F)c3c(=O)c(C(=O)O)cn(C4CC4)c3c2F)C[C@H](C)N1`, -6.73% [at 28.5 µM].
As to `CCC(=O)Nc1ccc(O)cc1`, the “activity change, negative = cytotoxicity” value was 7.5%.
The result for `ClC(Cl)Cl` reads 8.62%; that for `CCCN(CCC)C(=O)C(CCC(=O)O)NC(=O)c1ccccc1` (stereo not given), 12.8%; that for `COc1cc2c(cc1N)oc1ccccc12`, -1.09% [at 78.8 µM].
The result for `CC(C)C(=O)OCC(C)(C)C(O)C(C)C` (stereo not given) reads 25.5% [at 78.8 µM].
In the case of `CCCCN1C[C@H](O)[C@@H](O)[C@H](O)[C@H]1CO`, the “activity change, negative = cytotoxicity” value is -23.8%.
The result for `CCCCNc1cc(C(=O)O)cc(S(N)(=O)=O)c1Oc1ccccc1` reads -12.5%; that for `CCc1cc(Cl)c(OC)c(C(=O)NC[C@@H]2CCCN2CC)c1O`, 5.01%.
As to `Cc1c(C(=O)NCCO)[n+](=O)c2ccccc2n1[O-]`, the “activity change, negative = cytotoxicity” value was 7.41%.
The result for `O=[N+]([O-])c1nccn1CO[C@@H](CO)[C@H](O)CO` reads -1.13%; that for `c1ccc(CN(CC2=NCCN2)c2ccccc2)cc1`, 15.3%.
For `OCc1c2ccccc2cc2ccccc12`, the “activity change, negative = cytotoxicity” value was 11.5% [at 78.8 µM].
For `Cc1nnc(SCC2=C(C(=O)O)N3C(=O)[C@@H](NC(=O)Cn4cnnn4)[C@H]3SC2)s1`, the “activity change, negative = cytotoxicity” value was -12.8%.
